Calls of active or inactive are those of the source. Unless noted, how the calls were made is not given here.
Legend:
[1] = system: Wnt5a (protein binding on small-molecule microarray); assay: small molecules binding Wnt5a protein – biophysical, small-molecule microarray, 635/667 nm fluorescence, primary screen (AID 1142); settings: 635 nm fluorescence, higher = more signal;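 further: fluorescence read at 667 nm with signal to noise per printed feature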
[2] = ATP-based viability of Huh7 replicon cells – cell-based, CellTiter-Glo luminescence, basal, 48 h, cytotoxicity control for HCV replication inhibitor project, primary screen (AID 1143); settings: higher = more signal, called active from +8 up or from −8 down;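 further: Huh7 hepatoma cells carrying a hepatitis C replication reporter with no stimulus; test concentration not given here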
[3] = Pseudomonas biofilm growth suppression – PAO1 strain, BacTiter-Glo luminescence, LB-PBS, primary screen (AID 1144); settings: P. aeruginosa PAO1 biofilm, 12 h, higher = more signal
[4] = basal CRE-LacZ reporter activity in PC12 – cell-based, unstimulated, primary screen (AID 1145); settings: no forskolin, luminescence, 4.5 h, higher = more signal, called active from +8 up or from −8 down
[5] = forskolin-driven CRE-LacZ activity in PC12 – cell-based, CRE-LacZ reporter, forskolin-stimulated, primary screen (AID 1146); settings: luminescence, 4.5 h, higher = more signal, called active from +8 up or from −8 down;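 further: PC12 cells with 6xCRE LacZ reporter stimulated by forskolin 10 µM; beta-galactosidase reporter signal reflecting CREB driven transcription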
[6] = molecular target: Streptavidin (Streptomyces avidinii) (UniProt P22629); assay: compounds binding control protein streptavidin – biophysical, small-molecule microarray, 635/667 nm fluorescence, artefact control for SMM compound annotation, primary screen (AID 1147); settings: higher = more signal;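 further: signal reflects streptavidin binding to arrayed compounds as a control protein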
[7] = probe aInhba binding on compound microarray – biochemical, small-molecule microarray, 635/667 nm fluorescence, primary screen (AID 1148); settings: higher = more signal;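 further: score merges 667nm spot fluorescence with signal-to-noise for antibody binding to printed compounds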
Torsin-1A (Homo sapiens) [8] = molecular target: Torsin-1A (Homo sapiens) (UniProt O14656); assay: TOR1A wild-type binding on microarray – cell lysate, small-molecule microarray, lysate, 635/667 nm, primary screen (AID 1149); settings: COS7 hTOR1A-WT lysate, 635 nm fluorescence, higher = more signal
Torsin-1A (Homo sapiens) [9] = molecular target: Torsin-1A (Homo sapiens) (UniProt O14656); assay: torsin A mutant lysate binding on microarrays – cell lysate, small-molecule microarray, COS7 lysate, 635/667 nm fluorescence, primary screen (AID 1150); settings: COS7 hTOR1A mutant lysate, 635 nm fluorescence, higher = more signal;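 further: score pools 667 nm emission and signal to noise measuring lysate protein binding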
[10] = system: Sonic hedgehog protein (Shh); assay: Sonic hedgehog microarray binding compounds – biochemical, small-molecule microarray, 635/667 nm fluorescence, primary screen (AID 1151); settings: 635 nm fluorescence, higher = more signal;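 further: Shh protein binding to compounds spotted on small-molecule microarray slides; score combines spot fluorescence intensity with signal-to-noise across triplicate slides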
[11] = optical density shifts of acrAB sulA E. coli – strain DRC41, OD650, 48 h, E. coli filamentation inducer project, primary screen (AID 1152); settings: higher = more signal, called active from +8 up or from −8 down;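 further: E. coli MC1000 strain DRC41 lacking acrAB efflux pump and sulA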
[12] = probe aLefty1 binding on compound microarray – biochemical, small-molecule microarray, 635/667 nm fluorescence, primary screen (AID 1153); settings: higher = more signal;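 further: score merges spot fluorescence with signal-to-noise ratio from the scanned slide images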
[13] = plasmodial surface anion channel blockers, osmotic lysis – cell-based, P. falciparum Indochina, OD700, 1 h, primary screen (AID 1154); settings: P. falciparum Indochina infected RBC osmotic lysis, higher = more signal, called active from +8 up or from −8 down
[14] = plasmodial surface anion channel blockers, osmotic lysis – cell-based, P. falciparum Indochina, OD700, 2 h, primary screen (AID 1155);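 further: lysis reports solute entry through the parasite surface anion channel PSAC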; settings: P. falciparum Indochina infected erythrocytes, higher = more signal, called active from +8 up or from −8 down
[15] = changes in parasitized red cell lysis, either direction – P. falciparum Indochina, OD700, 3 h, PSAC antagonist project, primary screen (AID 1156); settings: P. falciparum-infected erythrocytes, osmotic lysis, higher = more signal, called active from +8 up or from −8 down
[16] = plasmodial surface anion channel blockers, osmotic lysis – cell-based, P. falciparum Indochina, OD700, 18 h, primary screen (AID 1157); settings: P. falciparum Indochina infected erythrocytes, osmotic lysis OD700, 18 h; higher = more signal, called active from +8 up or from −8 down
[17] = S6 kinase pathway phospho-S6 level changes – cell-based, A549, cytoblot, luminescence, serum-stimulated, primary screen (AID 1158); settings: 5 h, higher = more signal;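 further: serum-stimulated A549 lung adenocarcinoma cells; signal is phosphorylated S6 detected by cytoblot immunostaining with HRP secondary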
[18] = molecular target: NADPH oxidase 2 (Homo sapiens) (UniProt P04839); assay: compounds shifting NOX2 Amplex Red fluorescence – cell-based, HEK293-NOX2, PMA-stimulated, NOX inhibitor project, primary screen (AID 1159); settings: 45 min, higher = more signal, called active from +8 up or from −8 down; further: test concentration not given here
[19] = molecular target: NADPH oxidase 4 (Homo sapiens) (UniProt Q9NPH5); assay: compounds shifting NOX4 Amplex Red fluorescence – cell-based, HEK293-NOX4, tetracycline-induced, NOX inhibitor project, primary screen (AID 1160); settings: HEK293-NOX4, Amplex Red H2O2 fluorescence, 45 min; higher = more signal, called active from +8 up or from −8 down
[20] = molecular target: NADPH oxidase 5 (Homo sapiens) (UniProt Q96PH1); assay: compounds shifting NOX5 Amplex Red fluorescence – cell-based, HEK293-NOX5, NOX inhibitor project, primary screen (AID 1161); settings: HEK293-NOX5, ionomycin, 45 min, higher = more signal
Chain of NADPH oxidase 5 (Homo sapiens) (Q96PH1 whole entry, looked up): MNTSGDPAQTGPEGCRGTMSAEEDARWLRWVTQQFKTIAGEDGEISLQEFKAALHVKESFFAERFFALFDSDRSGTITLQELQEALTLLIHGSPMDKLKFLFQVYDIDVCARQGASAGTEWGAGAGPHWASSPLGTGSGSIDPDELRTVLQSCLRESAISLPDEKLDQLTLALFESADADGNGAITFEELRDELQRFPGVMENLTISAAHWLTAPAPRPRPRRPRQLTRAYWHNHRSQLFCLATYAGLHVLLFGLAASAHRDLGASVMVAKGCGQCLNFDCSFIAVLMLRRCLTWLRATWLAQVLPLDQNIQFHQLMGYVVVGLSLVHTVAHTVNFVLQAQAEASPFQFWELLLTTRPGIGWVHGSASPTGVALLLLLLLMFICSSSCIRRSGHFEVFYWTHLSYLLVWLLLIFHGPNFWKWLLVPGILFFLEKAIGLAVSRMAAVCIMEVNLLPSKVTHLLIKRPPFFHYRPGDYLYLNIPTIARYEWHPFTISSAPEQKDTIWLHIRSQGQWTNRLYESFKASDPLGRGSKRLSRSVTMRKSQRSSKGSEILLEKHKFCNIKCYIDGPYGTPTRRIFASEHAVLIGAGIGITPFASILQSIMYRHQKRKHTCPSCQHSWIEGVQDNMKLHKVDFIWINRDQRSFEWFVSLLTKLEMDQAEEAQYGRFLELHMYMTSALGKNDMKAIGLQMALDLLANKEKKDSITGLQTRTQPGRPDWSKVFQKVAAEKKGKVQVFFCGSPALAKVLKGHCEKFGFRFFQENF

Chain of Torsin-1A (Homo sapiens) (O14656 whole entry, looked up): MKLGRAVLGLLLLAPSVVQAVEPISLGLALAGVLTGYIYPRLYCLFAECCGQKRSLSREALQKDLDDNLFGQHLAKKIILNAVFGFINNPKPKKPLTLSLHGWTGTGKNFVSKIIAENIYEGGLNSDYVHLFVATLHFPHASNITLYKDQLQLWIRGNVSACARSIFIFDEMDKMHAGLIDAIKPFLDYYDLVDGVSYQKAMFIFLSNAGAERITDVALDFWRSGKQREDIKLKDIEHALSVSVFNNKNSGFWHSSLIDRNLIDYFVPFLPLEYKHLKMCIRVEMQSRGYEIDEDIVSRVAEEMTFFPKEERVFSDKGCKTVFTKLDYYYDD
Chain of NADPH oxidase 4 (Homo sapiens) (Q9NPH5 whole entry, looked up): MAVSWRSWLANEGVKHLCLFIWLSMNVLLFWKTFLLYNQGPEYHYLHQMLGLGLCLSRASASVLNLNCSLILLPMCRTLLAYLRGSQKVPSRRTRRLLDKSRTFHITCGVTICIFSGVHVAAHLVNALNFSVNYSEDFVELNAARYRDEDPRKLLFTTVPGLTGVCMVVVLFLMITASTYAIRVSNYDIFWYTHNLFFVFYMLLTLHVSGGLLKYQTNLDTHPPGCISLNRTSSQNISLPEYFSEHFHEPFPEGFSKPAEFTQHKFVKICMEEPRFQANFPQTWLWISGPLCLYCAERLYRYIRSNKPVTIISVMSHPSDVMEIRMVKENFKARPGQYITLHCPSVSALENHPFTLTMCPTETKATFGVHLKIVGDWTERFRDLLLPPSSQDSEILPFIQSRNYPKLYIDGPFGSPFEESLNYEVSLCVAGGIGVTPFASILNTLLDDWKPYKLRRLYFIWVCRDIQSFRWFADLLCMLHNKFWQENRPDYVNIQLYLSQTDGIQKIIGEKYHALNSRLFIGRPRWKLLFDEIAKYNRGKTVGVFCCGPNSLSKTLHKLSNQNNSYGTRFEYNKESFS
Chain of NADPH oxidase 2 (Homo sapiens) (P04839 whole entry, looked up): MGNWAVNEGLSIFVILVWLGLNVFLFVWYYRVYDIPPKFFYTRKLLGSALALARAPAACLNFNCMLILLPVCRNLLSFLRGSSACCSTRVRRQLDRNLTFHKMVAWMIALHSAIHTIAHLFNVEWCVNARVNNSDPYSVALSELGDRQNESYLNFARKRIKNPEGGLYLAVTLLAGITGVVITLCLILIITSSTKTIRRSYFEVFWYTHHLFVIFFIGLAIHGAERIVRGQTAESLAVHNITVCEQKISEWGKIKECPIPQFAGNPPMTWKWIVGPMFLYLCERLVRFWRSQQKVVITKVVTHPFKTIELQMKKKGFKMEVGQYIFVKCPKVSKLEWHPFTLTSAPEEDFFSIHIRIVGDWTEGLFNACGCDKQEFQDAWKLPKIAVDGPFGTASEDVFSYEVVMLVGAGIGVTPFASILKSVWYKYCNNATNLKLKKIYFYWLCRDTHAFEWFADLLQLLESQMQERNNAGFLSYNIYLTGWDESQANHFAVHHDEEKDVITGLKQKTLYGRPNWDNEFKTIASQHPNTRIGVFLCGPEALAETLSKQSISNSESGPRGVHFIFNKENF
Chain of Streptavidin (Streptomyces avidinii) (P22629 whole entry, looked up): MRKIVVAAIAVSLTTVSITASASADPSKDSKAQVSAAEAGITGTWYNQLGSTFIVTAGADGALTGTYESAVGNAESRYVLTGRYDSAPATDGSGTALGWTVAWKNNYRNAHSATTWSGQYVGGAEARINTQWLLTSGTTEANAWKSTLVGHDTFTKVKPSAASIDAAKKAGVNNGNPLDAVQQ

Row | Compound | composite z-score [1] | z-score [2] | z-score [3] | z-score [4] | z-score [5] | composite z-score [6] | composite z-score [7] | composite z-score (Torsin-1A (Homo sapiens) [8]) | composite z-score (Torsin-1A (Homo sapiens) [9]) | composite z-score [10] | z-score [11] | composite z-score [12] | z-score [13] | z-score [14] | z-score [15] | z-score [16] | z-score [17] | z-score [18] | z-score [19] | z-score [20]
1 | C=C(COC)/C(=C/C[C@H](OC(C)=O)c1ccccc1OCCO)c1cc(C(=O)OC)ccc1OC | 0.0266 | -3.38 (inactive) | 0.0472 (inactive) | 14.7 (active) | 0.659 (inactive) | -0.432 | -0.0589 | -0.035 | 0.727 | 1.2 | 0.311 (inactive) | -0.145 | 8.11 (active) | 1.02 (inactive) | 0.454 (inactive) | -0.897 (inactive) | 1.52 | -0.688 (inactive) | 0.0021 (inactive) | -1.97
2 | CCCCC(O)C1C=CC2C(=O)N(c3ccccc3)C(=O)C2N1Nc1ccccc1 (stereo not given) | -0.152 | 0.564 (inactive) | -0.279 (inactive) | 0.257 (inactive) | 0.875 (inactive) | 0.682 | 0.0278 | -0.0483 | 0.0691 | -1.35 | -0.274 (inactive) | 0.139 | 4.52 (inactive) | 0.786 (inactive) | -0.196 (inactive) | 1.17 (inactive) | -0.439 | -1.17 (inactive) | -2.93 (inactive) | -2.06
3 | COCCCNC(=O)[C@@]1(Sc2ccc(C)cc2)CC(=O)N(Cc2ccccc2C(F)(F)F)[C@@H]1c1ccc(CO)cc1I | -0.249 | -0.818 (inactive) | 0.86 (inactive) | -0.0888 (inactive) | 0.421 (inactive) | -0.503 | -0.111 | -1.5 | -0.642 | -1.02 | 0.0516 (inactive) | 0.112 | 2.06 (inactive) | 0.786 (inactive) | 0.385 (inactive) | 0.377 (inactive) | -0.248 | 0.843 (inactive) | -1.01 (inactive) | 2.49
4 | CN(C)c1ccc(C(O)C2C=CC3C(=O)N(Cc4ccccc4)C(=O)C3N2n2cnnc2)cc1 (stereo not given) | -0.347 | 0.166 (inactive) | -1.85 (inactive) | -1.09 (inactive) | -0.607 (inactive) | 0.143 | -0.149 | 0.131 | -0.243 | -0.11 | 1.3 (inactive) | -0.115 | 0.0651 (inactive) | -0.318 (inactive) | 0.747 (inactive) | -0.553 (inactive) | 1.02 | 0.683 (inactive) | -0.524 (inactive) | 0.36
5 | COC(=O)[C@@]1(Cc2ccccc2)[C@H]2c3cc(C(=O)N(C)C)n(Cc4ccc(S(C)(=O)=O)cc4)c3C[C@H]2CN1C(=O)c1ccccc1 | 0.493 | -1.6 (inactive) | -0.361 (inactive) | 0.39 (inactive) | 1.02 (inactive) | 2.48 | 0.496 | -0.178 | 1.13 | -0.68 | -1.77 (inactive) | 0.71 | 1.5 (inactive) | 0.542 (inactive) | 1.95 (inactive) | 0.814 (inactive) | 0.393 | 1.12 (inactive) | -2.78 (inactive) | -2.6
